Molecules are shown by their SMILES. Out of some 16,000 compounds screened, about 4,000 (25%) were called active. Roughly 26% stayed inconclusive and do not appear here. A selection follows. A number with no mark means an inactive call. Calls come from the whole dose curve; as a rule, active = well fitted curve in the direction sought with a large enough effect; inconclusive = small, poorly fitted or top-dose-only effect, or effect the other way; inactive = no such curve, though single readings can be large or run the other way.
% is set by controls: 0 for no effect and ±100 for the full control effect.

The target in this experiment is Cytochrome P450 2C9 (Homo sapiens) (UniProt P11712). Put plainly: Cytochrome panel assay with activity outcomes. Conditions: recombinant CYP, pro-luciferin dealkylation, luminescence, p450-cyp2c9; series mostly up to 57.1 µM; activity, negative = inhibition: at the top concentration.
Cytochrome P450 2C9 (Homo sapiens), sequence (P11712 whole entry, looked up): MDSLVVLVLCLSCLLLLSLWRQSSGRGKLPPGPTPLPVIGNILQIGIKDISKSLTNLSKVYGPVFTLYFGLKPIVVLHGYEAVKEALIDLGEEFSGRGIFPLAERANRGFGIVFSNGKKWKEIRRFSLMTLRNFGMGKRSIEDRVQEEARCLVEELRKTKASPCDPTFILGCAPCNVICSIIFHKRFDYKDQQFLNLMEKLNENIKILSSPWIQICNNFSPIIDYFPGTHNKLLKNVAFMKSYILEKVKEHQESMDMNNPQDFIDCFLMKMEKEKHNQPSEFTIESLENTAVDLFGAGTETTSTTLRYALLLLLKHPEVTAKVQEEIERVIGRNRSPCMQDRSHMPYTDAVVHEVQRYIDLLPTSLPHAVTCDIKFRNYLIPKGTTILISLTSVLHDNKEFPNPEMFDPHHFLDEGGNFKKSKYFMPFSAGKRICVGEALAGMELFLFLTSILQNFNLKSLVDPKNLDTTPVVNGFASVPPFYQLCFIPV
On to `c1cncc(CNc2ncnc3ccc(-c4ccoc4)cc23)c1`, for which the activity, negative = inhibition was 0.357% [at 2.29 µM].
On the same count and under the same terms, under `O=C1[C@H]2CCn3c(=O)n(-c4ccccc4)c(=O)n3[C@H]2[C@H](O)[C@H]2O[C@@H]12` stands -4.73% [at 11.4 µM].
In the case of `O=C(CCCCCn1c(=S)[nH]c2cc3c(cc2c1=O)OCO3)N1CCN(C2CCCCC2)CC1`, the AC50 – broadly, the concentration giving half of the maximal activity seen – is 1.12 µM (active).
The same measure, in the same setting: next, `O=C(N/N=C/c1ccc2cccc(OCc3ccccc3)c2n1)c1ccc(Br)cc1`: 3.55 µM (active); `COc1ccc2[nH]cc(CCNc3ncnc4ccc(-c5ccccc5OC)cc34)c2c1`: 0.251 µM (active); `COc1ccccc1CCn1c(=O)c(-c2cccs2)nc2cncnc21`: 2.51 µM (active).
`CC1(C)Cc2c(sc3nc(-c4ccccc4)n(N)c(=O)c23)CO1`: the AC50 was 12.6 µM (active).
The same measure, in the same setting: under `O=C(NCCc1ccc(Cl)cc1)Nc1cccc(Cl)c1` stands 3.98 µM (active).
Turning to `O=c1c(Cl)c(N2CCN(S(=O)(=O)c3ccc(F)cc3)CC2)cnn1-c1cccc(Cl)c1`, the “activity, negative = inhibition” value was -28.2%.
Regarding `COc1cc(/C=C2/C(=N)N3OC(C)=CC3=NC2=O)ccc1OCCOc1ccc(C)cc1`, the “activity, negative = inhibition” value was -13.9%.
In the case of `COc1ccc(C(=O)N2CCC3(CCCN(C(=O)Nc4cccc(F)c4)C3)CC2)cc1`, the “activity, negative = inhibition” value is -11.2%.
The same measure, in the same setting: under `O=C(c1cccc(F)c1)N1CCC2(CCN(Cc3ccccc3)CC2)CC1` stands 6.78%.
In the case of `FC(F)(F)c1ccccc1-c1cc(NCCN2CCOCC2)ncn1`, the activity, negative = inhibition was 26.8% [at 2.29 µM].
On the same count and under the same terms, under `Cc1ccc(C)c(NC(=O)c2ncn[nH]2)c1` stands -17.4%; under `c1ccc(CNc2ccnc(-c3ccc4c(c3)OCO4)n2)cc1`, -0.997% [at 2.29 µM].
As to `COc1c2c(nc3ccccc13)O[C@H]([C@@](C)(O)CO)C2`, the activity, negative = inhibition was 6.33% [at 25.6 µM].
As for `CCOC(=O)C1=C(C)NC2(O)c3ccccc3C(=O)C12O` (stereo not given), the “activity, negative = inhibition” value is -5.48%.
Regarding `CC(C)=CCC/C(C)=C/CO/N=C1/C[C@@H](O)[C@@H](O)[C@@H]2[C@@H]3C(=O)N(C[C@@H]4CCCO4)C(=O)[C@H]3CC[C@@H]12`, the activity, negative = inhibition was 9.34% [at 11.4 µM].
The same measure, in the same setting: under `CON1C(=O)C(=O)N(OC)C(C)(C)C1C` (stereo not given) stands -9%; under `O=C(NC1CCCCC1)C(c1ccccc1)N1CCOCC1` (stereo not given), -9.73%.
The same measure, in the same setting: under `O=C(O)CCC(=O)N1CCOc2ccc(Cl)cc21` stands 0.992%.
`Cc1ccc(S(=O)(=O)N2CCOCC2)cc1NC(=O)COC(=O)CCC(=O)c1cccs1`: the AC50 is 14.1 µM (active).
Regarding `CC1(O)c2ccccc2C(=O)N1CCc1ccccc1F` (stereo not given), the AC50 is 15.8 µM (active).
Consider `CN1CCN(c2ncc3nc(-c4ccc(Cl)cc4)c(=O)n(Cc4cccs4)c3n2)CC1`, for which the “activity, negative = inhibition” value is -12.8%.
Turning to `COc1ccc(N(CC(=O)Nc2cccc(C)c2)S(=O)(=O)c2c(C)n[nH]c2C)cc1`, the AC50 was 1.41 µM (active).
On to `CCN1CCN(CCCNC(=O)C(NC(=O)C2CCC(C)CC2)C(C)C)CC1` (stereo not given), for which the “activity, negative = inhibition” value was -8.03%.
Take `Cc1ccc(C(c2ccc(C)o2)c2cccc([N+](=O)[O-])c2O)o1`: the AC50 was 1.26 µM (active).
On to `CC(=O)N1CCC2(CCCN(C(=O)Nc3cccc(F)c3)C2)CC1`, for which the “activity, negative = inhibition” value is -0.517%.
Take `COC(=O)c1ccc(NC(=O)N2CCC(O)(c3cccnc3)CC2)cc1`: the “activity, negative = inhibition” value was -19.6%.
For the compound `COc1ccc(C(=O)N2CCC[C@@]3(CCN(Cc4ccc(C#N)cc4)C3)C2)cc1`, the “activity, negative = inhibition” value is 7.58%.
For the compound `CC(C)CC(C(=O)NCC1CCCO1)N(C(=O)Cn1nnc(-c2ccc(F)cc2)n1)c1ccccc1F` (stereo not given), the AC50 is 11.2 µM (active).
Take `COc1ccccc1N1CCN(C(=O)C(NS(=O)(=O)c2cccs2)c2ccccc2)CC1` (stereo not given): the AC50 was 11.2 µM (active).
`CSc1cccc(NC(=O)Cn2cccc2)c1`: the AC50 was 20 µM (active).
As for `O=C(Nc1ccccc1)N(Cc1ccccc1)CC(O)C(F)(F)F` (stereo not given), the AC50 is 12.6 µM (active).
Same read-out and setting: next, `Cc1nc2nc(SCC(=O)NCc3ccco3)nn2c(C)c1Cc1c(F)cccc1Cl`: 0.708 µM (active).
Same read-out and setting: under `O=c1ccc(NS(=O)(=O)c2ccc(Cl)cc2)cn1Cc1ccc(Cl)c(Cl)c1` stands 1.78 µM (active).
On the same count and under the same terms, next, `O=C(O)C1CCC(=O)N(C2CC2)C1c1ccccc1` (stereo not given): “inactive”.
In the case of `COCCn1c(=O)c(-c2cc(F)cc(F)c2)nc2cnc(Oc3cccc(Cl)c3)nc21`, the AC50 is 3.98 µM (active).
For the compound `CO[C@@H]1COC(=O)CCC[C@@H](C)[C@H](OC)COC(=O)CCC[C@H]1C`, the “activity, negative = inhibition” value is -7% [at 11.4 µM].
With `COCCn1c(=O)c(-c2cccc(C#N)c2)nc2cnc(N3CCNCC3)nc21`, the AC50 is 3.98 µM (active).
With `O=c1cnc2cnc(Oc3ccccc3)nc2n1Cc1cccs1`, the AC50 was 25.1 µM (active).
`NC(=O)Nn1c(CCC(=O)O)ccc1-c1ccc(F)cc1`: the “activity, negative = inhibition” value was -5.74%.
In the case of `COc1ccccc1NC(=O)Nc1nc(-c2cccnc2)nc2ccccc12`, the “activity, negative = inhibition” value was 25.8%.
Still for that read-out and setting: under `O=C(O)c1cccnc1C(=O)O` stands 1.96%; under `Nc1ccc2[nH]cc(CCC(=O)O)c2c1`, -7.47% [at 11.4 µM].
Regarding `COc1ccccc1-c1ccc2ncnc(NCc3ccccc3)c2c1`, the AC50 is 0.501 µM (active).
On the same count and under the same terms, next, `COc1ccc(Oc2nc3ccccc3nc2C(F)(F)F)cc1`: 7.94 µM (active).
Take `COc1ccc(-c2nnc(-c3cccnc3)o2)cc1`: the “activity, negative = inhibition” value is -20.5%.
On the same count and under the same terms, under `Cc1c(/C=C2\SC(=O)N(CC(=O)Nc3ccc4c(c3)OCO4)C2=O)c2ccccc2n1C` stands -9.41%.
For the compound `CC(NC(=O)c1ccccc1)c1nc2ccccc2n1Cc1ccccc1F` (stereo not given), the AC50 is 5.62 µM (active).
With `CC(C)C(=O)NCCc1nc2ccccc2n1CCCOc1ccc(Cl)cc1`, the AC50 was 3.16 µM (active).
Take `O=S(=O)(c1ccccc1)N1CCC2(CCN(Cc3ccccc3)CC2)CC1`: the AC50 entry was “inactive”.
Consider `CCOC(=O)N/N=C1/C[C@@H](O)[C@@H](O)[C@@H]2[C@@H]3C(=O)N(c4cccc(Oc5ccccc5)c4)C(=O)[C@H]3CC[C@H]12`, for which the activity, negative = inhibition is 7.2% [at 11.4 µM].
In the case of `Cc1cc(=O)[nH]c(SCC(=O)Nc2nc3c(s2)CCCC3)n1`, the AC50 was 15.8 µM (active).
The same measure, in the same setting: under `COc1ccc2oc(=O)c(NC(=O)C3CCCCC3)cc2c1` stands “inactive”.
`Br/C(=N\Nc1nn[nH]n1)c1ccncc1`: the activity, negative = inhibition was -3.74% [at 11.4 µM].
Regarding `COCCNC(=O)c1cn(Cc2c(F)cccc2Cl)nn1`, the “activity, negative = inhibition” value is -7.08%.
As to `CC1=C(CC(=O)O)c2cc(F)ccc2/C1=C\c1ccc(S(C)(=O)=O)cc1`, the “activity, negative = inhibition” value was -6.18%.
Same read-out and setting: next, `CC(C)=CCC/C(C)=C/CO/N=C1/C[C@@H](O)[C@@H](O)[C@@H]2[C@H]3C(=O)N(c4ccc(F)cc4F)C(=O)[C@@H]3CC[C@@H]12`: -4.09% [at 11.4 µM]; `N#Cc1cccc(-c2nc(Nc3ccccc3)c3ccccc3n2)c1`: -3.27% [at 2.29 µM].
Consider `COc1ccc(CC(=O)NCCN2CCCC2)cc1`, for which the “activity, negative = inhibition” value is 8.79%.
Regarding `C[C@]12CC[C@H]3c4ccc(O)cc4CC[C@@H]3[C@H]1CC[C@@H]2OC(=O)CCC1CCCC1`, the activity, negative = inhibition was 17.9% [at 11.4 µM].
For the compound `CCOC(=O)NNc1nncc2ccccc12`, the “activity, negative = inhibition” value was -3.9% [at 25.6 µM].
For the compound `O=C1C=C(NCC2CCCO2)C2(CCCCC2)O1` (stereo not given), the “activity, negative = inhibition” value is -9.85%.
Consider `Cc1ccc(NC(=S)Nc2nc(CC(=O)Nc3ccccc3)cs2)cc1`, for which the AC50 was 2.82 µM (active).
Consider `CCN=C(N)CSS(=O)(=O)O`, for which the activity, negative = inhibition was -1.49% [at 11.4 µM].
Still for that read-out and setting: next, `COc1ccc(C(=O)N2CCC[C@@]3(CCN(Cc4ccccc4)C3)C2)cc1`: -7.93%.
`c1ccc(CN2c3ccccc3-c3nc4ccccc4n3C2c2ccccn2)cc1` (stereo not given): the AC50 was 7.94 µM (active).
The same measure, in the same setting: under `NCCCCCCCCCCNS(=O)(=O)c1cccc2c(Cl)cccc12` stands 0.0501 µM (active).
With `COc1cccc(Cn2c(=O)c(-c3ccc(F)cc3)nc3cnc(N4CCNCC4)nc32)c1`, the AC50 is 15.8 µM (active).
For `CCOC(=O)C1CCN(Cc2cnc(Oc3ccc(OC)cc3)s2)CC1`, the AC50 was 10 µM (active).
In the case of `CCC[C@@H]1C[C@@]1(CCC)C(NC(=O)c1ccco1)c1ccc(Cl)cc1` (stereo not given in full), the AC50 was 15.8 µM (active).
Turning to `COCCCNC(=O)CCC(=O)Nc1ccc2nc(N3CCOCC3)cc(C)c2c1`, the “activity, negative = inhibition” value is -26.7%.
Regarding `COc1ncc2nc(-c3cn(C)c4ccccc34)c(=O)n(CCC#N)c2n1`, the “activity, negative = inhibition” value was 7.16%.
The same measure, in the same setting: next, `Cn1cc(-c2nc3cncnc3n(Cc3ccccc3Cl)c2=O)c2ccccc21`: -18.5%; `COc1ccc(N2C(N)=NC(N)=NC2(C)C)cc1`: 3%.
Take `Cc1noc(C)c1C(=O)N1CCC2(CCN(C(=O)Nc3ccccc3)CC2)CC1`: the “activity, negative = inhibition” value was 8.06%.
Same read-out and setting: under `C[C@](N)(C(=O)O)c1ccc(-c2nn[nH]n2)cc1` stands -10.9%.
With `N=C(N)SCCc1ccncc1`, the activity, negative = inhibition was 6.27% [at 11.4 µM].
Take `CCN(C(=O)c1cnc(N2CCN(c3ncccn3)CC2)c2ccccc12)c1cccc(Cl)c1`: the AC50 was 3.16 µM (active).
For the compound `Cc1ccc(S(=O)(=O)N=Nc2c(O)[nH]c3cc(O)c(C(=O)O)cc23)cc1`, the activity, negative = inhibition was 3.49% [at 11.4 µM].
Still for that read-out and setting: next, `CS(=O)(=O)N1CCC[C@@]2(CCN(Cc3nccs3)C2)C1`: -13.9%.
Regarding `C[C@H](CN(C)C)C(O)(c1ccccc1)c1ccccc1`, the activity, negative = inhibition was -5.45% [at 11.4 µM].
The same measure, in the same setting: under `COc1ccccc1-c1nc(N2CCN(C)CC2)c2ccccc2n1` stands 11.5% [at 2.29 µM]; under `CC(=O)OC[C@@H]1O[C@H](C/C=N\OC[C@@H](O)COCc2ccco2)C=C[C@@H]1OC(C)=O`, 24.5% [at 11.4 µM]; under `COc1ccc(COC(=O)N/N=C2/C[C@@H](O)[C@@H](O)[C@@H]3[C@@H]4C(=O)N([C@@H](C)c5ccccc5)C(=O)[C@H]4CC[C@@H]23)cc1`, -19.2% [at 11.4 µM].
With `CC[C@]1(O)C[C@H]2CN(CCc3c([nH]c4ccccc34)[C@](C(=O)OC)(c3cc4c(cc3OC)N(C=O)[C@H]3[C@@](O)(C(=O)OC)[C@H](OC(C)=O)[C@@]5(CC)C=CCN6CC[C@]43[C@H]65)C2)C1`, the “activity, negative = inhibition” value is 0.0764%.
In the case of `Cc1o[nH]c(=O)c1CC[C@H](N)C(=O)O`, the AC50 is 10 µM (active).
`Nc1nc(N)[n+]([O-])c(N)c1NCO`: the activity, negative = inhibition is 6.07% [at 11.4 µM].
Consider `CCOC(=O)c1c(CC(C)C)csc1NC=O`, for which the AC50 was 10 µM (active).
As for `COc1ccc(C[C@@](C)(N)C(=O)O)cc1OC`, the activity, negative = inhibition is -19.4% [at 25.6 µM].
`CCCCOC(=O)Nc1ccccc1C(=O)OC`: the “activity, negative = inhibition” value is -31.8%.
Turning to `O=C(O)[C@H](CCc1ccccn1)c1ccccc1`, the “activity, negative = inhibition” value is -5.61% [at 11.4 µM].
The same measure, in the same setting: under `CC(C)(C)c1c2c(c(C(C)(C)C)c3c1OCN(Cc1ccccc1)C3)OCN(Cc1ccccc1)C2` stands -7.82% [at 11.4 µM]; under `Clc1ccccc1-c1nc(NC2CCNCC2)c2ccccc2n1`, 2.89% [at 2.29 µM].

Source of the values: PubChem BioAssay AID1851 (National Center for Advancing Translational Sciences (NCATS), 2009).
